Active and inactive are the calls of the source.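 How the source made its calls: active means cell event count below 40, meaning activity score above 60 where score is 100 minus count; inactive means the rest.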

The experiment can be described thus: LNCaP cell loss by flow event count, confirmation, cytotoxicity control for prostate differentiation activator project, single point (AID 1076).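 Further: counts scatter-gated live cells after medium removal discards detached dead cells.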 The settings on record: flow cytometry event count, 4 d, stronger effect = lower value. In general terms: Flow cytometry measures light scatter and fluorescence of single cells or particles in a stream.

Turning to `Cc1cc(NC(=O)c2noc3c2CCc2ccccc2-3)n(-c2ccccc2)n1`, the cell event count by setting is: (at 100 µM) 146 (inactive); (event count, at 10 µM) 367.

Take `CCOC(=O)c1ccc(-c2n[nH]c(=O)c3ccccc23)cc1`: the cell event count is 345 (inactive) (at 100 µM) and 236 (event count, at 10 µM).

In the case of `Cc1ccc(Cn2c(C(=O)NCCCN3CCOCC3)cc3sccc32)cc1`, the cell event count is, setting by setting: (at 100 µM) 279 (inactive); (event count, at 10 µM) 379.

Take `CCOc1ccc2ccccc2c1C(=O)N1CCN(c2ccccc2)CC1`: the cell event count is 19 (inactive) (at 100 µM) and 79.5 (event count, at 10 µM).

`CCN(CC)CCNC(=O)c1cc2c(-c3ccc(Cl)cc3)nn(C)c2s1`: the cell event count by setting is: (at 100 µM) 25 (active); (event count, at 10 µM) 25.

On to `Cc1cc(C)n2nnnc2c1C#N`, for which the cell event count reads like this: (at 100 µM) 257 (inactive); (event count, at 10 µM) 172.

With `O=C(Cn1cc2c(n1)CCCC2)NCCCN1CCN(c2ccccc2F)CC1`, the cell event count runs as follows: (at 100 µM) 94 (inactive); (event count, at 10 µM) 102.

Consider `COc1cccc(-c2cc(C(=O)N3CCN(C(c4ccccc4)c4ccccc4)CC3)no2)c1`, for which the cell event count was 440 (inactive) (at 100 µM) and 402 (event count, at 10 µM).

Turning to `COC(=O)C1=C(C)N=c2s/c(=C/c3cccs3)c(=O)n2C1c1cccs1` (stereo not drawn), the cell event count (at 100 µM) was 125 (inactive) and the cell event count (event count, at 10 µM) stood at 320.

In the case of `Cc1oc(-c2cccc(Cl)c2)nc1CN1CCC(C(=O)NCC2CCCO2)CC1` (stereo not drawn), the cell event count (at 100 µM) is 174 (inactive) and the cell event count (event count, at 10 µM) turned out to be 165.

With `Cc1cc(NC(=O)CSc2nnc(C3CC3)n2C)no1`, the cell event count is, setting by setting: (at 100 µM) 198 (inactive); (event count, at 10 µM) 100.

With `CCn1c(=O)cc(SCC(=O)NCCCN2CCN(c3ccc(F)cc3)CC2)c2ccccc21`, the cell event count (at 100 µM) is 14 (inactive) and the cell event count (event count, at 10 µM) turned out to be 241.

Turning to `CCOC(=O)c1c(-c2ccc(C)o2)csc1NC(=O)CN1CCN(CC)CC1`, the cell event count (at 100 µM) is 27 (inactive) and the cell event count (event count, at 10 µM) stood at 170.

Turning to `O=C(NCCCN1CCN(c2ccccc2F)CC1)C1CCN(S(=O)(=O)c2cccs2)CC1`, the cell event count (at 100 µM) is 44 (inactive) and the cell event count (event count, at 10 µM) turned out to be 95.5.

As for `COCCn1cc(C(=O)N2CCCC(C)C2)c2c3ccccc3n(C)c2c1=O` (stereo not drawn), the cell event count is, setting by setting: (at 100 µM) 180 (inactive); (event count, at 10 µM) 176.

Take `Cc1oc(-c2cccc(Cl)c2)nc1CN1CCCC(C(=O)NCc2ccco2)C1` (stereo not drawn): the cell event count (at 100 µM) is 10 (inactive) and the cell event count (event count, at 10 µM) came out at 146.

`O=C(NCCCN1CCN(c2cccc(Cl)c2)CC1)c1ccc(N2CCCC2=O)cc1`: the cell event count (at 100 µM) is 52 (inactive) and the cell event count (event count, at 10 µM) worked out at 171.

For the molecule `CCCOc1ccccc1C1CC(=O)Nc2cc3c(cc21)OCO3` (stereo not drawn), the cell event count (at 100 µM) is 6 (active) and the cell event count (event count, at 10 µM) was found to be 56.

Take `COc1ccc(-c2cc(C(=O)NCc3ccc(Cl)cc3)no2)cc1OC`: the cell event count is 172 (inactive) (at 100 µM) and 255 (event count, at 10 µM).

As for `Cc1ccc(Cn2ccc(NC(=O)c3cc(-c4ccc(Br)cc4)on3)n2)cc1`, the cell event count (at 100 µM) was 257 (inactive) and the cell event count (event count, at 10 µM) came to 132.

`Cc1ccccc1-c1nc(CN2CCC(C(=O)NCC3CCCO3)CC2)c(C)o1` (stereo not drawn): the cell event count runs as follows: (at 100 µM) 71 (inactive); (event count, at 10 µM) 139.

`Cc1ccc(-n2c(SCC(=O)Nc3nccs3)nc3c(c2=O)SCC3)cc1`: the cell event count runs as follows: (at 100 µM) 83 (inactive); (event count, at 10 µM) 282.

As to `Cc1ccc(C)c(N2CCN(C(=O)CCNC(=O)Cn3ccc4ccccc4c3=O)CC2)c1`, the cell event count is, setting by setting: (at 100 µM) 76 (inactive); (event count, at 10 µM) 148.

As for `O=C(NCCCN1CCN(c2ccccc2F)CC1)C1CCCN(S(=O)(=O)c2cnc[nH]2)C1` (stereo not drawn), the cell event count (at 100 µM) is 425 (inactive) and the cell event count (event count, at 10 µM) was 166.

On to `COc1ccc(NC(=O)NCCCN2CCN(c3cc(C)ccc3C)CC2)cc1`, for which the cell event count was 1 (inactive) (at 100 µM) and 102 (event count, at 10 µM).

Regarding `COc1ccc(Cc2nc(-c3ccc(-n4cccc4)cc3)no2)cc1OC`, the cell event count reads like this: (at 100 µM) 17 (active); (event count, at 10 µM) 28.

With `c1ccc(N2CCN(c3nnc(Cc4cccnc4)c4ccccc34)CC2)nc1`, the cell event count is 40 (inactive) (at 100 µM) and 434 (event count, at 10 µM).

For the molecule `COc1ccc(-c2noc(CCC(=O)NCCCN3CCC(Cc4ccccc4)CC3)n2)cc1`, the cell event count is 23 (active) (at 100 µM) and 51 (event count, at 10 µM).

Consider `O=C1CCCc2c1cc(C(=O)NC1CCSC1=O)c(=O)n2-c1ccccc1` (stereo not drawn), for which the cell event count reads like this: (at 100 µM) 253 (inactive); (event count, at 10 µM) 155.

On to `COc1ccc(-c2oc3ncn(CCN4CCOCC4)c(=N)c3c2-c2ccc(OC)cc2)cc1`, for which the cell event count (at 100 µM) was 26 (inactive) and the cell event count (event count, at 10 µM) stood at 237.

As for `O=C(Nc1nc(-c2ccccc2)cs1)C1CCCCN1S(=O)(=O)c1ccccc1` (stereo not drawn), the cell event count (at 100 µM) was 234 (inactive) and the cell event count (event count, at 10 µM) is 210.

With `Cc1cc(=O)oc(C)c1C(=O)NCCCN1CCN(c2ccc(F)cc2)CC1`, the cell event count is, setting by setting: (at 100 µM) 236 (inactive); (event count, at 10 µM) 100.

`CCc1ncc(C(O)c2cccc(OC)c2OC)n1C` (stereo not drawn): the cell event count (at 100 µM) was 285 (inactive) and the cell event count (event count, at 10 µM) is 172.

`CCc1ccc(-c2nc(CN3CCC(C(=O)N4CCN(c5ccccc5)CC4)CC3)c(C)o2)cc1`: the cell event count is 9 (inactive) (at 100 µM) and 254 (event count, at 10 µM).

Take `CCN1CCN(CCNC(=O)C2CCCN(Cc3nc(-c4cccc(Cl)c4)oc3C)C2)CC1` (stereo not drawn): the cell event count (at 100 µM) was 14 (inactive) and the cell event count (event count, at 10 µM) stood at 141.

Take `CCOC(=O)N1CCN(C(=O)Cc2ccc(-n3c(=O)[nH]c4ccccc4c3=O)cc2)CC1`: the cell event count runs as follows: (at 100 µM) 302 (inactive); (event count, at 10 µM) 265.

On to `Cc1cc2c(=O)n(CC(=O)N3CCN(c4ccccc4)CC3)cnc2s1`, for which the cell event count is 184 (inactive) (at 100 µM) and 170 (event count, at 10 µM).

On to `O=S1(=O)C=C(Sc2nc3ccccc3s2)c2ccccc21`, for which the cell event count (at 100 µM) is 39 (active) and the cell event count (event count, at 10 µM) turned out to be 44.

Turning to `CCN(CC)CCNC(=O)c1nn(-c2ccc(C)cc2)c(=O)c2c1c1ccccc1n2C`, the cell event count runs as follows: (at 100 µM) 18 (inactive); (event count, at 10 µM) 136.

These data come from PubChem BioAssay AID1076 (NMMLSC, 2008).
